Test results reported in PubChem BioAssay AID624330 (Southern Research Specialized Biocontainment Screening …, 2012).
The campaign covered roughly 340,000 compounds. About 2,100 (0.62%) were called active.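 The calls were made as follows: active = first-screen hits whose inhibition reached a set limit at any dose in the follow-up dose series; inconclusive = inhibition above the set first-screen limit but never retested; inactive = the rest.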 These entries were drawn from the full list. Potency and affinity values are given separately.

Molecular target: Rac GTPase-activating protein 1 (Homo sapiens) (UniProt Q9H0H5)
Assay: MgcRacGAP GTPase-activating activity inhibitors, confirmation, biochemical, ADP Hunter fluorescence, primary and confirmatory (AID 624330);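 also: fluorescence reports GDP produced by GAP-driven GTP hydrolysis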
Conditions: MgcRacGAP-stimulated Rac1 GTP hydrolysis, at 30 µM, hits give high values, GST-tagged Rac1 F28L mutant substrate

Sequence of Rac GTPase-activating protein 1 (Homo sapiens) (Q9H0H5 whole entry, looked up): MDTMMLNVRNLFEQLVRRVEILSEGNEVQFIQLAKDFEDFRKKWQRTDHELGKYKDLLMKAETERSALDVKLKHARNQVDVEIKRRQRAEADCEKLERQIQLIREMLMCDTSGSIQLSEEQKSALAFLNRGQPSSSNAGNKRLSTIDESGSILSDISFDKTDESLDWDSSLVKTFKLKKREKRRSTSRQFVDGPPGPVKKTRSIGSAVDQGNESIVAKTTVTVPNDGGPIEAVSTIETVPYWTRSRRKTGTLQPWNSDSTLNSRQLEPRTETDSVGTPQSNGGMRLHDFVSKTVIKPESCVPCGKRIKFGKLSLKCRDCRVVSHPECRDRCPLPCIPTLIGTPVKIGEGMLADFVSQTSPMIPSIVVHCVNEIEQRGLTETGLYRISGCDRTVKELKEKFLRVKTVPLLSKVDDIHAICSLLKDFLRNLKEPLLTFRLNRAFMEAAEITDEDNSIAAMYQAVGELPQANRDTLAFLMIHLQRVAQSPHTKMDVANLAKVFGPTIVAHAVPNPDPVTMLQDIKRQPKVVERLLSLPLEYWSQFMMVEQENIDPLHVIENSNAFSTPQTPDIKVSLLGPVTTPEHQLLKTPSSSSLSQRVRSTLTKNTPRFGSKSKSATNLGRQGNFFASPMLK

inhibition, inactive:
CCCn1c2c(c(O)c(C(=O)NCc3ccccc3)c1=O)CCCC2 0.77%
COCCCN(C(=O)CSCC(=O)Nc1ccc(C)cc1)c1c(N)n(Cc2ccccc2)c(=O)[nH]c1=O 8.76%
COc1cc(NC(=O)CN2C(=O)NC(CC(C)C)C2=O)cc(OC)c1OC (configuration not stated) 6.04%
CC1(C)C(=O)Nc2ccccc2N1C(=O)CN1C(=O)NC(CCc2ccccc2)C1=O (configuration not stated) 2.92%
Cc1cc(C)cc(NC(=O)COC(=O)CCCNC(=O)c2ccc(Cl)cc2)c1 3.85%
COc1ccc(CCNC(=O)c2ccc(N3CCCC3=O)cc2)cc1OC 12.5%
COc1ccc(-c2nnn(CC(=O)N(CC(=O)NCCC(C)C)c3ccccc3)n2)cc1OC 1.41%
Oc1ccc(-c2[nH]ncc2-c2ccc(Br)cc2)c(O)c1 26.8%
COc1ccc(-c2[nH]ncc2-c2ccc(Cl)cc2)c(O)c1 11.8%
CC(C)(C)c1ccc(C(=O)N/C(=C\c2ccco2)C(=O)Nc2ccccc2C(=O)O)cc1 7.9%
C[C@H](NC(=O)C1CCN(S(=O)(=O)c2ccccc2)CC1)C(=O)NC1CC1 4.17%
O=C(NCc1ccc2c(c1)OCO2)c1cc(-c2ccccc2)c(N2CCOCC2)s1 11.5%
COc1ccc(N2CCN(C(=O)C3=NNC(=O)CC3)CC2)cc1 4.93%
Cc1ccc(NC2CCCN(C(=O)CCC3=NNC(=O)CC3)C2)cc1C (configuration not stated) 11.1%
O=C1CCC(C(=O)N2CCCC(Nc3ccc(F)cc3)C2)=NN1 (configuration not stated) 13.7%
COc1ccc(C(=O)C2CCCN(C(=O)CCC3=NNC(=O)CC3)C2)c(C)c1 (configuration not stated) -12.3%
O=C(O)c1ccc(S(=O)(=O)N(Cc2ccc(F)cc2)C2CCCCC2)cc1 7.41%
O=C(Nc1ccc(N2CCOCC2)nc1)c1ccc(F)cc1 3.12%
COc1ccc2cc(/C=N/NC(=O)c3c(Cl)cnn3C)c(Cl)nc2c1 3.85%
Nc1c(Cl)ncnc1N/N=C/c1cccc(O)c1 -2.65%
COc1cccc(/C=N/Nc2ncnc(Cl)c2N)c1O 7.43%
Nc1c(Cl)ncnc1NCCO 12.3%
Cc1ccc(/C=N/Nc2ncnc3nc[nH]c23)cc1 11.9%
Clc1ccc(/C=N/Nc2ncnc3nc[nH]c23)cc1 19.8%
Cc1ccc(CCNc2ncnc(Cl)c2N)cc1 6.24%
Nc1c(Cl)ncnc1N/N=C/c1cccnc1 -0.02%
COc1ccc(/C=N/Nc2ncnc(Cl)c2N)cc1OC 9.22%
CC1CCc2cc(F)ccc2N1C(=O)CN1C(=O)c2ccccc2C1=O (configuration not stated) 7.46%
FC(F)(F)c1ccncc1-c1nnc(C2CCCCC2)o1 12.4%
CCCC(c1nnnn1Cc1ccc(OC)cc1)N1CCC(C(N)=O)CC1 (configuration not stated) 3.71%
CC12CC(NC(=O)N1c1cccc(C(=O)N3CCN(c4ccccc4F)CC3)c1)c1ccccc1O2 (configuration not stated) 4.9%
COC(=O)c1ccc(/C=N/NC(=O)C2CC(=O)N(c3ccc(OC)cc3)C2)cc1 (configuration not stated) -2.9%
CN(CC(=O)Nc1ccccc1C(F)(F)F)C(=O)CN1C(=O)C2CCCCC2C1=O (configuration not stated) 8.57%
COc1cccc2sc3cc(NCc4ccc5c(c4)OCO5)ccc3c(=O)c12 3.16%
CCN(CC)C(=O)C1=C(C)N(Cc2ccc(F)cc2)C(=O)C(CC(=O)NCc2ccco2)C1 (configuration not stated) 13.8%
CCn1cnc2cc(NCc3ccc(C)cc3)ccc21 25.6%
CCn1cnc2cc(NCc3ccc(Cl)cc3)ccc21 20%
COc1cc(NC(=S)N2CCCCC2C)cc(OC)c1OC (configuration not stated) 12.9%
CC(C)(C#CC(O)(c1ccccc1)c1ccccc1)N1CCCC1 11.3%
C[C@H]1CN(S(=O)C(C)(C)C)[C@@H](CCO)/C1=C\CCO (some centres not stated) 5.48%
C=CCNC(=O)CC(=O)N/N=C/c1ccccc1F -1.62%
Cc1cccc(N2CC(C(=O)Nc3cccc(S(=O)(=O)N4CCCCC4)c3)CC2=O)c1C (configuration not stated) 5.62%
CCOc1ccccc1OCCCOc1ccc(C)cc1Cl 12%
CCCCn1c(C)nc2c(=O)n(C)c(=O)[nH]c21 4.63%
Cn1c(=O)c2nc(SCc3ccccc3)n(C)c2n(C)c1=O 6.08%
CCCCn1c(Cl)nc2c1c(=O)n(C)c(=O)n2C 9.62%
CCn1c(=O)n(C)c2c(=O)n(C)c(=O)n(C)c21 -0.22%
CNc1nc2c(c(=O)n(C)c(=O)n2C)n1Cc1ccccc1 -6.26%
CCOC(=O)c1nc2c(=O)n(C)c(=O)n(C)c2n(C)c1=O 0.79%
CCCn1nc(C(=O)NNC(=O)CCCOc2ccc(OC)cc2)c2ccccc2c1=O 1.29%
Cc1nc(N2CCCCC2)c2sc(=S)n(C)c2n1 5.47%
CCOc1ccc(C(=O)NCCc2ccc3c(c2)OCCO3)cc1 6.99%
O=C(Nc1cc(C(F)(F)F)ccc1N1CCOCC1)c1ccc(F)cc1 9.9%
CS(=O)(=O)c1nc(S(=O)(=O)c2ccc(Cl)cc2)c(N2CCCCC2)s1 5.12%
COCCCNC(=O)C1CCC(CNS(=O)(=O)c2ccc(Cl)cc2)CC1 (configuration not stated) -9.18%
O=C(COc1ccc2c3c(c(=O)oc2c1)CCC3)NCCCN1CCCC1=O 9.27%
CC(C)=CCC/C(C)=C/CNC(=O)CC1C[C@H](C(=O)N2CCOCC2)[C@@]2(C)c3[nH]c4ccccc4c3CCN2C1=O (some centres not stated) 7.27%
COc1ccc(-c2ccccc2[C@H]2[C@@H]3C=CC[C@@H](C)[C@@H]3C(=O)N2Cc2ccccc2)cc1 5.83%
C/C(=N\Nc1nc(-c2cc(C)ccc2C)cs1)c1cc2ccccc2oc1=O 6.23%
COC(=O)c1cccc(C(=O)N2CCCC(Nc3ccc4c(c3)OCCO4)C2)c1 (configuration not stated) 29.2%
Cc1cc(C)c(C(=O)N2CCCC(Nc3ccc(C)c(C)c3)C2)o1 (configuration not stated) -18%
COc1ccc(C(=O)C2CCCN(C(=O)c3ccc(CSC)o3)C2)cc1F (configuration not stated) 5.42%
CSCc1ccc(C(=O)N2CCCC(Nc3ccc(F)cc3)C2)o1 (configuration not stated) 7.33%
Cc1cc(C)c(C(=O)N2CCCC(Nc3ccc(F)cc3)C2)o1 (configuration not stated) 1.75%
O=C(c1ccccc1N1CCOCC1)N1CCCC(Nc2ccc(F)cc2)C1 (configuration not stated) 9.71%
O=C(c1cc(Cl)ccc1F)N1CCCC(Nc2ccc3c(c2)OCCO3)C1 (configuration not stated) 30.3%
Cc1ccc(NC2CCCN(C(=O)c3ccccc3N3CCOCC3)C2)cc1C (configuration not stated) 0.36%
O=S(=O)(c1ccccc1)c1nc(-c2ccccc2)oc1N1CCOCC1 6.03%
Cc1nnc(SCc2ccccc2)n1N -3.52%
O=C(O)c1ccc(/C=N/O)cc1 1.83%
CC(C)(C)NC(=O)C(c1ccccc1)N(C(=O)CNC(=O)c1cccs1)c1cccnc1 (configuration not stated) 4.59%
COc1ccc(C=O)cc1Cn1c(=O)n(CCC(=O)NCc2ccco2)c(=O)c2sccc21 8.39%
Cc1cccc(C(=O)Nc2cccc(C(=O)N/N=C/c3cccc(C)n3)c2)c1 13.9%
CSc1cc(SC)ncn1 1.8%
CC(C)(CN1CCOCC1)NS(=O)(=O)c1ccccc1 1.36%
CCN(CC(=O)Nc1cccc(F)c1)Cc1nc2ccccc2c(=O)[nH]1 -2.26%
CN(C)C(/C=C/Nc1ccc(C#N)cc1)=C(C#N)C#N 4.16%
Cc1ccc(C2=CSC3=NCCN23)cc1 11.6%
CC1=CC(C)(C)N(C(=O)CNC2CCCCC2)c2cc(C)ccc21 30.1%
CC1=CC(C)(C)N(C(=O)CCl)c2cc(C)ccc21 2.46%
CCOc1ccccc1C(C(=O)NC1CCCC1)N(C(=O)c1csnn1)C1CC1 (configuration not stated) 6.21%
CC(c1nnc(SCC(=O)NC(=O)NCc2ccco2)n1-c1ccc(Cl)cc1)N(C)C (configuration not stated) 4.03%
CCC(=Cc1ccccc1O)c1ccncc1 2.41%
CC/C(=C\c1ccc(Cl)cc1)c1ccncc1 5.22%
CCOC(=O)C(NC(C)=O)C(=O)Nc1ccc(C(C)(C)C)cc1 (configuration not stated) 15.1%
C[C@H](CO)N1C[C@H](C)[C@@H](CN(C)S(=O)(=O)c2ccc(F)cc2)Oc2ccc(NC(=O)NC3CCCCC3)cc2C1=O 6.3%
CC(C)(Oc1ccc(Cl)cc1)C(=O)N(Cc1ccccc1)c1ccccn1 1.14%
Cc1ccc2sc(NNC(=O)c3cc(=O)c4ccccc4o3)nc2c1C 24.2%
Cc1cc(C)c2nc(NNC(=O)c3cc(=O)c4ccccc4o3)sc2c1 10.6%
Clc1ccc(OCCCN2CCCC2)cc1Cl -13.7%
Cc1ccc(C(C)C)c(OCCCCCN2CCOCC2)c1 7.81%
Cc1cc(OCCCN2CCCC2)ccc1Cl 7.71%
Cc1ccc(OCCCCN2CCCCC2)c(Br)c1 6.79%
Cc1ccc(C)c(OCCCN2CCCC2)c1 19.9%
Cc1cc(C)c(OCCCCN2CCNCC2)c(C)c1 8.89%
Cc1ccc(C)c(OCCCCN2CCNCC2)c1C 4.36%
Cc1ccc(C)c(OCCCN2CCNCC2)c1 7.95%
